Source: PubChem
Only some compounds are listed: those with a hit (about 28% of all), similar ones and a draw of the others.
CYP2C19 activ: human CYP2C19 activators, primary screen, biochemical, luminescence; Cytochrome P450 2C19 (Homo sapiens), P33261; recombinant CYP2C19, luciferin-H EGE luminescence; hits give high values; 0 = fully inhibited enzyme, 1 = untreated enzyme; activation factor at 5 µM; 96,000 tested, under 10 active; AID 1025, 2008;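 active = activation factor of at least 2 at 5 µM in the primary screen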;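 also: 0 = wells with 2.5 mM tranylcypromine and 1 = vehicle-only wells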
Target sequence (P33261 whole entry, looked up): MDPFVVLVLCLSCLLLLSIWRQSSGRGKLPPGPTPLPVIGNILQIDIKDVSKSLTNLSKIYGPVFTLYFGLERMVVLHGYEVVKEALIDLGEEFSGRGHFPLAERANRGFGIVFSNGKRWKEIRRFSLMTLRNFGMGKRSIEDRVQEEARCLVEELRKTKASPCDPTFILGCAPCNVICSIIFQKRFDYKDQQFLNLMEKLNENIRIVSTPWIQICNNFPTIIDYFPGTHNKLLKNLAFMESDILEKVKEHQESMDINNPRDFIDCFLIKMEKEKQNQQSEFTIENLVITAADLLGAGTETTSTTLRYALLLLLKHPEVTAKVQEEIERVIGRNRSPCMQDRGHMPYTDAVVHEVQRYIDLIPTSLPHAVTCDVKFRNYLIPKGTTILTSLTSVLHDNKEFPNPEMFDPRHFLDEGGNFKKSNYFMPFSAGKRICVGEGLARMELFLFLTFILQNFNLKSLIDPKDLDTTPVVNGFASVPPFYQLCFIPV
CYP2C9 inh: blockers of cytochrome P450 2C9 activity – biochemical, luminescence, ADME assay, primary screen. inhibition, % at 5 µM. 96,000 tested, 20% active. CYP2C9 Supersomes, luciferin-H conversion. P11712;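 active = blocking of liver enzyme CYP2C9 beyond about 50% at 5 µM, limit read from the data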
CYP2C19 inhib: blockers of cytochrome P450 2C19 activity – biochemical, luminescence, ADME assay, primary screen. P33261. CYP2C19 Supersomes, luciferin-H EGE luminescence, 30 min. inhibition, % at 5 µM. 96,000 tested, 21% active;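 active = CYP2C19 inhibition above a set limit at 5 µM in the primary screen, cut at about 50% in these data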;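 also: plate controls were negative control wells for no effect and 2.5 mM tranylcypromine positive control for full effect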
hDAT+cocaine: changed hDAT dopamine uptake under cocaine IC80, either direction, primary screen, cocaine antagonist project, cell-based, LLC-PK1 hDAT, [14C]-dopamine uptake, MLSMR; B-score at 10 µM; 110,000 tested, 1.3% active; LLC-PK1 hDAT cells, [14C]-dopamine uptake with cocaine IC80; actives deviate in either direction; AID 449768, 2010; Sodium-dependent dopamine transporter (Homo sapiens), Q01959;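 active = Z score or B-score, a plate-position-corrected score, falls beyond the plate's 99.7% confidence bounds, in either direction; inactive = both scores lie inside the 99.7% bounds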;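 also: scored against the spread of the other compound wells on the same plate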
D1 allo mod: D1 CRE-luciferase signal change, two-sided – cell-based, HEK293 D1, dopamine EC30, D1 allosteric modulator project, primary screen | B-score at 10 µM | dopamine EC30 potentiation; actives deviate in either direction | 58,000 tested, 5.9% active | D(1A) dopamine receptor (Homo sapiens), P21728;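 active = luminescence count or its row- and column-corrected plate score outside the 99.7% band of the plate's sample wells, on either side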
CYP2C9 activ: human CYP2C9 activators, primary screen, biochemical, luminescence; AID 1024, 2008; 96,000 tested, 1.4% active; recombinant CYP2C9, luciferin-H conversion; hits give high values; factor 1 = untreated enzyme, 0 = blocked; activation factor at 5 µM;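 active = activation factor of 2 or more for CYP2C9 at a 5 µM dose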;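 also: 0 = sulfaphenazole-blocked wells and 1 = vehicle-only wells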
An asterisk follows results filed as active; · = not tested or not shown.

SMILES	CYP2C19 activ	CYP2C9 inh	CYP2C19 inhib	hDAT+cocaine	D1 allo mod	CYP2C9 activ
CCCCN(C)C(=O)c1c[nH]c2ccc(S(=O)(=O)N3CCOCC3)cc2c1=O	·	·	·	0.0209	0.56	·
C[N+]1(C)CCCC(OC(=O)C(O)(c2ccccc2)c2ccccc2)C1 (stereo not drawn)	·	·	·	-1.62	·	·
Cc1nnc2c3cnn(-c4ccc(Cl)cc4)c3ncn12	0.9	-9.0	8.9	·	-0.0901	1.1
O=C(C1CCCCC1)N1CCCC(c2nc(-c3ccc(F)cc3)no2)C1 (stereo not drawn)	0.7	47.6	31.2	0.329	1.23	0.5
O=S(=O)(NCc1cn2ccsc2n1)c1ccc2c(c1)OCCO2	0.1	-64.5	86.6*	-0.161	-0.46	1.6
Clc1ccc(-c2cc(CSc3ccccc3)on2)cc1	0.6	23.0	36.8	-0.619	·	0.8
Cc1cccc(OCCSc2nnc(-c3ccoc3C)n2C)c1	0	57.5*	97.6*	0.0887	-0.987	0.4
COc1ccc(CCN(C(=O)C(F)(F)F)C(C(=O)NC2CCCC2)c2cccs2)cc1 (stereo not drawn)	0.4	77.1*	62.9*	-0.0499	·	0.2
Cc1ccc(-n2c(-c3ccccc3)nnc2-c2cccs2)cc1	·	·	·	-0.00956	·	·
O=C(O)COc1ccc2c(-c3ccccc3)cc(=O)oc2c1	1	-8.0	4.7	-0.119	-0.814	1.1
Cc1ccc(NCCC(=O)c2ccc(Br)cc2)cc1	0.2	16.3	78.7*	0.0259	·	0.8
Cc1ccc(NC(=O)CC2S/C(=N/c3nccs3)N(C)C2=O)cc1C (stereo not drawn)	0.1	78.7*	85.7*	0.00325	·	0.2
COc1ccc(CCNC(=O)COC(=O)c2cnc(C)cn2)cc1	1	27.1	4.7	-0.347	·	0.7
COc1ccccc1N=c1oc2cc(O)ccc2cc1C(N)=O	0.9	70.9*	9.4	0.828	0.218	0.3
COc1ccc(C2c3c(ccc4ccccc34)Oc3ncn4nc(CO/N=C/c5ccccc5)nc4c32)cc1 (stereo not drawn)	1	56.1*	-0.3	-0.734	·	0.4
Cc1c(N2C(=O)CSC23C(=O)Nc2ccccc23)c(=O)n(-c2ccccc2)n1C (stereo not drawn)	0.8	-2.7	21.9	-0.29	0.703	1
CCCCn1c(SCc2nnc(-c3ccccc3)o2)nc2c1c(=O)n(C)c(=O)n2C	0.4	77.0*	64.0*	0.607	0.0281	0.2
CC(C)Cn1c(SCC(=O)c2ccc(Cl)s2)nnc1-c1ccco1	0.3	72.0*	66.8*	0.835	0.171	0.3
Cc1c(C(=O)OC2CCCC2)[nH]c2c1C(=O)CC(c1ccco1)C2 (stereo not drawn)	0.8	52.5*	22.3	-0.8	5.97	0.5
CCCCCCCCn1c(=O)c(C(=O)OCC)c(O)c2ccccc21	0.6	78.2*	42.2	0.196	·	0.2
CN(Cc1ccccc1)S(=O)(=O)c1ccc(C(=O)Nc2nnc(C3CC3)o2)cc1	0.8	85.3*	21.7	-0.582	-0.81	0.1
CCC(C)NC(=O)CC(NS(=O)(=O)c1ccc(Cl)cc1)c1ccco1 (stereo not drawn)	0.3	20.1	75.0*	-0.243	·	0.8
CC(C)(C)c1cc(NC(=O)c2cc(F)c(F)c(F)c2F)no1	1.1	-10.4	-11.6	-0.705	-0.189	1.1
COC(=O)c1cc(Br)c(=O)n(-c2ccccc2OC)c1	0.9	-22.3	14.2	0.366	0.248	1.2
CCc1cccc2c(=O)c(C(=O)N3CCCCCC3)c[nH]c12	1	5.3	1.9	-0.972	1.41	0.9
COc1cc(C(=O)Nc2sc3c(c2C(=O)NCc2ccco2)CCCC3)cc(OC)c1OC	0.4	76.4*	61.1*	0.032	·	0.2
CCc1cc(C(=O)O)c(NC(=O)C(c2ccccc2)c2ccccc2)s1	1	97.4*	2.7	0.723	·	0
